ELG1 repair inh = blocks ELG1-dependent DNA repair in HEK293T cells | AID 504467 | 330,000 tested, 2.3% active | Potency, µM (top dose mostly 46.1 µM), actives largely listed as inhibitors | HEK293T ELG1-luciferase reporter, luminescence, 16 h; DNA damage induced by 5-fluorouridine; also: nearly all actives have a fitted effect of over 55% in size
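Luminescence from the luciferase reporter, measured 30 min after ONE-Glo reagent at room temperature, was the read-out. Beforehand, 2,000 cells per well were exposed for 16 hr at 37 °C to 5-fluorouridine together with compound or vehicle.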
IL1B secr inh = inflammasome signaling inhibition, IL-1 beta readout; THP-1 LPS/ATP IL-1B secretion, AlphaLISA, 16 h; hits give low values; 360,000 tested, 4.7% active; activity change, % at 57.5 µM; in the data active = activity change below about -50%; inconclusive = mostly about -30% to -49%
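Secreted IL-1B measured by AlphaLISA bead assay after 16 h compound exposure of THP-1 cells; compounds (final up to 57.5 uM) added 1 h before LPS (250 ng/mL) and ATP (1.25 mM) stimulation; lower signal means less secretion.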
DT40 TDP1 CPT = growth inhibition of DT40 Tdp1-/-;hTDP1 cells with camptothecin (screen for TDP1 inhibitors); chicken DT40 Tdp1-/-;hTDP1 cells + 20 nM CPT, ATP luminescence, 48 h; Potency, µM (doses to about 46.2 µM), hits mostly inhibitors; 420,000 tested, 12% active; AID 686979; also: nearly all actives have a fitted effect of over 55% in size
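Cell growth measured by CellTiter-Glo luminescence after a minimum 48 h, 37 C compound exposure with 20 nM CPT in Tdp1-knockout DT40 cells stably expressing hTDP1, seeded 400/well; qHTS titration format.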
RORgamma inh = ROR gamma (mouse) transcription inhibition; AID 2551; 310,000 tested, 5.4% active; Drosophila S2 Gal4-RORgamma UAS-luciferase reporter, 20 h; Potency, µM (series often up to 53.6 µM), actives largely listed as inhibitors; also: nearly all actives have a fitted effect of over 60% in size
Target sequence (P51450 whole entry, looked up, the tested form may be a part): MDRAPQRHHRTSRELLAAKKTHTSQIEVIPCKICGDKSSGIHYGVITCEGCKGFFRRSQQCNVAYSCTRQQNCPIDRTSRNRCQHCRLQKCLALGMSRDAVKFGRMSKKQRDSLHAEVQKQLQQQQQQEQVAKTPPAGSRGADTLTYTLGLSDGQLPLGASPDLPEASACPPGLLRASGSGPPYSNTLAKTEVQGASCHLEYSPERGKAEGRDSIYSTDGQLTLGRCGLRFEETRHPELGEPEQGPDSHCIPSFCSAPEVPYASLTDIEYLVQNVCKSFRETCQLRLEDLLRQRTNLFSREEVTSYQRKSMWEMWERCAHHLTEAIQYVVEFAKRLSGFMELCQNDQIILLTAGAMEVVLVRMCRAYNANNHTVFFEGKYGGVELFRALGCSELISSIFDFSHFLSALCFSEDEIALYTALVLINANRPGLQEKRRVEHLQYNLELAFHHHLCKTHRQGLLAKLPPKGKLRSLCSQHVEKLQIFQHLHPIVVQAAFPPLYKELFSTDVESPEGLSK
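Drosophila Schneider cells stably carrying a metallothionein-driven Gal4 DBD–ROR gamma fusion and a UAS-Photinus luciferase reporter were exposed to compound for 1 hr, then induced with copper sulfate (700 uM final) for 20 hr at ambient temperature before luminescence reading.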
DT40 TDP1 no CPT = qHTS for Inhibitors of human tyrosyl-DNA phosphodiesterase 1 (TDP1): qHTS in cells in absence of CPT; 420,000 tested, 15% active; DT40 Tdp1-/- hTDP1 cells, no CPT, ATP luminescence, 48 h; Potency, µM (series often up to 46.2 µM), usual class: inhibitors; AID 686978, 2013; also: nearly all actives have a fitted effect of over 55% in size
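Chicken DT40 Tdp1-/- cells complemented with human TDP1, screened without camptothecin (DMSO vehicle only), 400 cells/well. Compounds pin-transferred, cells incubated at 37 °C for at least 48 hr. Growth read as ATP-dependent luminescence (CellTiter-Glo, 30 min at RT).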
VP16 counter = inhibits Gal4-VP16 luciferase reporter, ROR gamma counter-screen | Potency, µM (top dose mostly 53.6 µM), usual class: inhibitors | 310,000 tested, 3.5% active | Drosophila S2 Gal4-VP16 UAS-luciferase, luminescence, 20 h;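 also: Gal4-VP16 expression switched on by copper sulfate through the metallothionein promoter; nearly all actives have a fitted effect of over 50% in size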
Large screens that a line does not name were inactive; ! = a repeat was not active. Hits are enriched below; roughly 21% of the tested compounds scored in any of these assays. Unless noted, calls follow the shape of the dose curve; as a rule, active = well fitted curve in the direction sought with a large enough effect; inconclusive = small, poorly fitted or top-dose-only effect, or another doubt; inactive = no such curve, though single readings can be large; an effect the other way counts as inactive or inconclusive.

Cc1ccc(Cn2c(=N)n(CC(=O)c3ccc([N+](=O)[O-])cc3)c3ccccc32)cc1	IL1B secr inh -102, DT40 TDP1 CPT 4.6µM, RORgamma inh inconclusive, DT40 TDP1 no CPT 2.9µM
Cn1c(=O)n(CCc2ccccc2)c2ccccc21	none
CCOCCc1nn2c(=O)cc(COC(=O)COc3ccccc3Cl)nc2s1	none (no result: ELG1 repair inh, IL1B secr inh, RORgamma inh, VP16 counter)
CCOc1ccc(OCC)c(NC(=O)CN2CCN(c3cccc(C)c3)CC2)c1	ELG1 repair inh inconclusive, DT40 TDP1 CPT 23µM, DT40 TDP1 no CPT 16µM
COc1ccc(C(=O)N(CCc2ccccc2)Cc2ccccc2)cc1S(=O)(=O)N1CCOCC1	DT40 TDP1 CPT 23µM, DT40 TDP1 no CPT 16µM (no result: RORgamma inh, VP16 counter)
O=C(CC1SC(N2CCCC2)=NC1=O)Nc1ccc(C(=O)Nc2ncccc2O)cc1 (stereo unspecified)	ELG1 repair inh inconclusive, DT40 TDP1 CPT 14.6µM, DT40 TDP1 no CPT 10.3µM (no result: RORgamma inh, VP16 counter)
CCOc1cc(C(=O)NCc2nc(-c3cccc(C)c3)no2)cc(OCC)c1OCC	none (no result: ELG1 repair inh, IL1B secr inh, RORgamma inh, VP16 counter)
O=C(Nc1ccc(-n2cccc2)cc1)C1CC1	DT40 TDP1 CPT 9.2µM, DT40 TDP1 no CPT 9.2µM
COc1ccc(C(=O)N/N=C/c2ccc(SC)cc2)cc1	RORgamma inh inconclusive
O=C1CCc2cc(S(=O)(=O)Nc3ccccc3)ccc2N1	ELG1 repair inh inconclusive (no result: RORgamma inh, VP16 counter)
COc1ccccc1-c1ccc(C(=O)N(C)CC2COCCO2)c(N2CCN(c3ccccc3F)CC2)n1 (stereo unspecified)	none (no result: ELG1 repair inh, IL1B secr inh, RORgamma inh, VP16 counter)
COc1ccc(-c2ccc(-c3nc4c(c(=O)[nH]c(=O)n4Cc4ccccc4)n3C)o2)c([N+](=O)[O-])c1	ELG1 repair inh 5.8µM, DT40 TDP1 CPT inconclusive, DT40 TDP1 no CPT 25.9µM
Cc1ccc(C)c(C(=O)N2CCC(C3(c4ccccn4)NC(=O)N(CC4CCCO4)C3=O)CC2)c1 (stereo unspecified)	none (no result: ELG1 repair inh, IL1B secr inh, RORgamma inh, VP16 counter)
Cc1ccc(OCC(=O)NNC(=S)NC(=O)c2ccc(Br)o2)c(C)c1	DT40 TDP1 CPT inconclusive, RORgamma inh inconclusive, DT40 TDP1 no CPT 13µM, VP16 counter inconclusive
COc1ccc(C(=O)/C=C/c2ccc(O)cc2)c(O)c1C/C=C(\C)CCC=C(C)C	IL1B secr inh -87, DT40 TDP1 CPT inconclusive, DT40 TDP1 no CPT inconclusive (no result: RORgamma inh, VP16 counter)
COc1ccc(N2CCN(C(=O)CN3CCN(C(c4ccccc4)c4ccccc4)CC3)CC2)cc1	DT40 TDP1 CPT inconclusive, DT40 TDP1 no CPT 23µM
Nc1c(S(=O)(=O)c2ccccc2)c2nc3ccccc3nc2n1Cc1ccco1	DT40 TDP1 CPT 18µM, RORgamma inh inconclusive, DT40 TDP1 no CPT inconclusive, VP16 counter inconclusive
COc1cc2c(NC3CCN(C)CC3)nc(N3CCCN(C)CC3)nc2cc1OCCCCCN	DT40 TDP1 CPT inconclusive (no result: ELG1 repair inh, IL1B secr inh, RORgamma inh, VP16 counter)
CC(C)[C@H]1COCCS(=O)(=O)N1Cc1ccccc1	DT40 TDP1 CPT inconclusive, DT40 TDP1 no CPT 10µM! (no result: ELG1 repair inh, RORgamma inh, VP16 counter)
Cc1ccc(S(=O)(=O)NCCn2nc(C)cc2C)cc1	none
CCCCCC(O)CCc1n[nH]c(=S)n1-c1ccccc1 (stereo unspecified)	RORgamma inh 6.31µM
CN(C)CCCn1c2c3ccccc3ccc2c2oc(=O)c3ccccc3c21	IL1B secr inh -100, DT40 TDP1 CPT 2.6µM, DT40 TDP1 no CPT 4.6µM (no result: ELG1 repair inh, RORgamma inh, VP16 counter)
COc1ccc(NC(=O)c2ccccc2C)cc1	ELG1 repair inh inconclusive, DT40 TDP1 CPT inconclusive, DT40 TDP1 no CPT inconclusive
O=S1(=O)CCOC[C@H](Cc2ccccc2)N1Cc1cccc(C(F)(F)F)c1	DT40 TDP1 CPT 18µM, DT40 TDP1 no CPT inconclusive (no result: ELG1 repair inh, RORgamma inh, VP16 counter)
CCCS(=O)(=O)NC(=O)C1(C)CCN(C(=O)c2ccc3ccccc3c2)C1 (stereo unspecified)	none (no result: ELG1 repair inh, RORgamma inh, VP16 counter)
O=C(c1ccccc1)c1ccc(Cn2cc(CCCO)nn2)cc1	DT40 TDP1 CPT 8.2µM, RORgamma inh inconclusive, DT40 TDP1 no CPT 5.8µM, VP16 counter 13µM
